High-throughput results (PubChem BioAssay)
VDR inh – inhibitors of human vitamin D receptor | Potency, µM, for inactives: max response, negative = inhibition, most hits filed as inhibitors | 400,000 tested, 0.93% active | VDR-SRC2-3 peptide fluorescence polarization, 2 h | P11473; note: potency is the fitted concentration of half-maximal effect; % is set by controls: 0 for no effect and ±100 for the full control effect
Target sequence (P11473 whole entry, looked up): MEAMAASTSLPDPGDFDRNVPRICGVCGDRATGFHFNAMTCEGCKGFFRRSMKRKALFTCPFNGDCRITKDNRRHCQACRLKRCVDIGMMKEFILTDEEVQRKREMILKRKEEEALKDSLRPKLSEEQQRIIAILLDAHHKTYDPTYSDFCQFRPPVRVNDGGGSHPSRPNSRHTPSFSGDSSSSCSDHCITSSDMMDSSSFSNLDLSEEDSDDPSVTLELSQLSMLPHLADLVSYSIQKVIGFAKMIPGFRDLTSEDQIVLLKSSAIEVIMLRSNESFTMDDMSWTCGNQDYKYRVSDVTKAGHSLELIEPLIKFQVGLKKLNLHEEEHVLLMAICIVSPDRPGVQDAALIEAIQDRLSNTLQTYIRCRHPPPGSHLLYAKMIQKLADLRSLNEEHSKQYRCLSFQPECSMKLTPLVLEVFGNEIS
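After 23 nl compound addition and a short centrifugation, plates sat for 2 hours at ambient temperature; polarization of fluorescence then indicated loss of VDR binding to peptide SRC2-3.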
GoLoco inh red – RGS12 GoLoco-Gai1 interaction inhibition; Gai1:RGS12 GoLoco peptide FP, rhodamine, 10 min; Potency, µM (titrated, usually from 61.6 µM), for inactives: top-dose activity, negative = inhibition, most hits filed as inhibitors; 230,000 tested, 0.44% active; AID 880; active = well fitted inhibition curve with a large enough effect, not every such curve was filed as active; inactive = no such curve, though single readings can be large or run the other way; note: potency is the fitted concentration of half-maximal effect; % is set by controls: 0 for no effect and ±100 for the full control effect; nearly all actives have a fitted effect of over 30% in size
Target sequence (P63096 whole entry, looked up): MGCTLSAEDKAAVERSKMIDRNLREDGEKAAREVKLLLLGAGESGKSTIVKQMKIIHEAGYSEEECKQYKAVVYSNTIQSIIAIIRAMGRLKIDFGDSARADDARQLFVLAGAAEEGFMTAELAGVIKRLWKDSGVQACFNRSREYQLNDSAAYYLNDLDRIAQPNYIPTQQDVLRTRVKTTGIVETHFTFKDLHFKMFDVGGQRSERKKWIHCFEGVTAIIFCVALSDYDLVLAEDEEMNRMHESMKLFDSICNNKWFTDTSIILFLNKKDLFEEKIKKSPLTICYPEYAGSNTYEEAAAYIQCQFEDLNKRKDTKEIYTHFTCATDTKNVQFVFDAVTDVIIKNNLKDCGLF
TRb SRC2 PPI – TRbeta-SRC2 interaction inhibition; P10828; TRbeta-SRC2 peptide binding, fluorescence polarization; receptor liganded with 1 µM T3; Potency, µM (series often up to 106 µM), inactives show at the top dose activity change, negative = inhibition, most hits filed as inhibitors; 280,000 tested, 0.065% active; AID 1469;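 note: potency is the fitted concentration of half-maximal effect; plate controls were bound peptide for no effect and peptide without receptor for full effect; nearly all actives have a fitted effect of over 50% in size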
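Each compound concentration gave % activity, normalized to unbound and bound Texas Red SRC2 controls, from polarization read after 5 hr ambient incubation with T3-loaded human TRb LBD.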
KAT2A inh – inhibitors of human GCN5L2 histone acetyltransferase. GCN5L2 HAT assay, ThioGlo1 CoA-SH fluorescence. 390,000 tested, 0.21% active. AID 504327. Q92830. Potency, µM (doses to about 58.9 µM), inactives show at the highest dose activity change, negative = inhibition, usual class: inhibitors; note: potency is the fitted concentration of half-maximal effect; % is set by controls: 0 for no effect and ±100 for the full control effect
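Fluorescence readout, Ex340nm/Em540nm: ThioGlo1 (50uM final) reacts with free CoA thiol released as 20nM GCN5L2 acetylates H3(1-25) peptide (75uM) using acetyl-CoA (70uM). Compound and enzyme sat 15 min beforehand; 20 min room-temperature reaction.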
TR SRC2 fluor cs – counter-screen for TRb-SRC2 inhibitors: fluorescence interference | 280,000 tested, 0.29% active | AID 1479 | TRb/SRC2 Texas Red total fluorescence interference | Potency, µM (titrated, usually from 106 µM), inactives show at the highest dose fluorescence change, negative = quenching; active = well fitted curve in either direction with a large enough effect; inconclusive = small, poorly fitted or top-dose-only effect; note: potency is the fitted concentration of half-maximal effect; % is set by controls: 0 for no effect and ±100 for the full control effect
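Human TRβ ligand-binding domain (0.6 uM) and Texas Red SRC2 peptide (20 nM) in Tris buffer with 1 uM T3 and 5% DMSO were incubated with pinned compound for 5 hr at ambient temperature. Total fluorescence was computed as S + 2P (555/632 nm).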
USP1 UbRho – blocks human USP1/UAF1 cleavage of Ub-Rhodamine; 50 tested, 50% active; Potency, µM (titrated, usually from 56.8 µM), without a hit: at the top dose activity change, negative = inhibition, actives largely listed as inhibitors; shares compounds with VDR inh; Ub-Rhodamine cleavage, fluorescence kinetic read
VDR confirm – inhibits human vitamin D receptor, primary hit validation. shares compounds with VDR inh. VDR-coactivator inhibition assay, qHTS confirmation. Potency, µM, most hits filed as inhibitors. 840 tested, 89% active. AID 602199; note: potency is the fitted concentration of half-maximal effect
VDR FP fluor – confirmation of human VDR-coactivator binding inhibitors, fluorescein label; shares compounds with VDR inh; VDR-coactivator binding, fluorescein fluorescence polarization; Potency, µM (doses to about 57.1 µM), inactives show top-dose activity change, negative = inhibition, most hits filed as inhibitors; 840 tested, 48% active; note: potency is the fitted concentration of half-maximal effect
VDR bla – confirmation of human vitamin D receptor inhibitors in reporter cells; shares compounds with VDR inh; VDR beta-lactamase reporter cells, FRET ratio; cells co-treated with VDR agonist LG190178; Potency, µM (series often up to 46.1 µM), for inactives: top-dose activity change, negative = inhibition, usual class: inhibitors; 840 tested, 23% active; note: potency is the fitted concentration of half-maximal effect; % is set by controls: 0 for no effect and ±100 for the full control effect
VDR viability – cell toxicity, VDR inhibitor hit counter-screen; shares compounds with VDR inh; cytotoxicity counter-screen, cell viability, qHTS; 840 tested, 18% active; Potency, µM (highest dose often 48.3 µM), for the others: at the highest dose activity change, negative = cytotoxicity, actives largely listed as cytotoxic;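 note: potency is the fitted concentration of half-maximal effect; plate controls were DMSO for no effect and high-concentration cycloheximide for full effect; nearly all actives have a fitted effect of over 75% in size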
The depositor's hits bear a star; ? = inconclusive; / = no result shown; [ ] = dose if it differs, or a comment. The list is not random: actives were taken first. Their share in the collection is about 1.2%. Unless noted, calls come from the whole dose curve; as a rule, active = well fitted curve in the direction sought with a large enough effect; inconclusive = small, poorly fitted or top-dose-only effect, or another doubt; inactive = no such curve, though single readings can be large; an effect the other way counts as inactive or inconclusive.

SMILES	VDR inh	GoLoco inh red	TRb SRC2 PPI	KAT2A inh	TR SRC2 fluor cs	VDR confirm	VDR FP fluor	VDR bla	VDR viability	others
O=C(O)COc1ccccc1C(Nc1cccnc1)c1cc(Cl)c2cccnc2c1O (configuration not stated)	22µM*	-5%	-4%	?	-2%	13*	?	10%	21%
COc1ccc(C2Nc3ccccc3C(=O)N2Cc2ccccc2)cc1COc1ccccc1F (configuration not stated)	-9%	/	/	/	/	/	/	/	/
O=S(=O)(Nc1cc2nc3ccccc3nc2n1Cc1ccccc1)c1ccc(Cl)cc1	40µM*	11%	-26%[53 µM]	?	1%[53 µM]	30*	33%	?	?
O=C(/C=C\c1ccccc1OC(=O)c1ccccc1F)c1cc2ccccc2o1	14µM*	44%	9%	5%	0%	?	3.5µM*	?	?
COc1ccc(C2=NN(C(C)=O)C(c3cn(-c4ccccc4)nc3-c3cccs3)C2)cc1 (configuration not stated)	5%	/	2%	-1%	-1%	/	/	/	/
CS(=O)(=O)c1sc(C#N)c2c1C(=O)CC(c1ccccc1)C2 (configuration not stated)	14µM*	-22%	-8%	-4%	3%	8.4*	?	15µM*	3.7µM*
CC1=C(CC(=O)NCC(=O)NCC(=O)O)c2cc(F)ccc2/C1=C/c1ccc(S(C)=O)cc1 (configuration not stated)	-3%	/	/	-14%	/	/	/	/	/
CC(=O)N(C(C)=O)N1C(=O)C2C3c4ccccc4C(c4ccccc43)C2C1=O (configuration not stated)	35µM*	3%	-3%	1%	0%	30*	?	33%	1%
Cc1nc2c(C(=O)NCCc3ccccc3)c[nH]n2c(=O)c1Cc1ccc(F)cc1Cl	?	/	-8%	?	-18%	/	/	/	/
O=C(/C=C/c1ccccc1)c1ccc2c(c1)OCO2	?	-6%	-1%	-5%	-1%	/	/	/	/
COc1cc(/C=C/C(=O)c2cccc([N+](=O)[O-])c2)cc(OC)c1OC	?	-9%	-2%	-14%	-1%	2.2*	2.5µM*	?	?
Cc1ccc2c(c1)c1ncnc(N3CCOCC3)c1n2C	7%	7%	-4%	-15%	-2%	/	/	/	/
C#CCOc1ccc(/C=C2/C(=O)ON=C2C)cc1Br	40µM*	/	/	-5%	/	11*	?	?	-15%
O=S(=O)(NCc1ccc(F)cc1)c1ccc2[nH]c3c(c2c1)CCCC3	5%	/	-1%	-14%	3%	/	/	/	/
C=CCCCCCCCCCC	/	/	4%[201 µM]	/	-2%[201 µM]	/	/	/	/
O=S1OC(c2ccccc2)c2cc(Cl)ccc21 (configuration not stated)	22µM*	/	/	-2%	/	3.2*	3.5µM*	3%	22%
O=C(/C=C/c1ccncc1)c1ccc2c(c1)OCCO2	28µM*	-2%	7%	-1%	-1%	27*	?	1%	-7%
COc1ccccc1C1NC(c2ccc3c(c2)OCO3)=CC(c2cc(Br)ccc2O)N1 (configuration not stated)	-27%	/	/	/	/	/	/	/	/
Cc1ccc(NC(=O)CSc2nncn2C)c(C)c1	-12%	/	2%	-6%	-8%	/	/	/	/
COC1=C(OC)C(=O)c2ccccc2C1=O	35µM*	9%	1%	0%	-2%	/	/	/	/	USP1 UbRho=30µM*
COc1ccc(-c2nc3cccc(C)n3c2Nc2ccc(C)cc2)cc1	-9%	/	/	/	/	/	/	/	/
COc1ccc(CC2=CC(=O)c3ccccc3C2=O)cc1	20µM*	/	/	-6%	/	4.2*	3.2µM*	?	16µM*
Nc1cccc2c1C(=O)N(C(=O)/C=C/c1ccc(F)cc1)C2=O	28µM*	8%	-7%	-4%	-5%	9.5*	10µM*	-1%	30%
CC(C)CCC[C@@H](C)[C@@H]1CC[C@H]2C3=CC=C4CC(O)CC[C@]4(C)[C@H]3CC[C@@]21C (some centres not stated)	28µM*	/	-10%	-14%	-1%	?	-3%	?	?
O=C(SCc1cccc2ccccc12)c1ccc(Cl)cc1	/	5%[14.2 µM]	/	/	/	/	/	/	/
SMILES	VDR inh	GoLoco inh red	TRb SRC2 PPI	KAT2A inh	TR SRC2 fluor cs	VDR confirm	VDR FP fluor	VDR bla	VDR viability	others
C=CCCCCCCCCCCCC	/	/	3%[201 µM]	/	-4%[201 µM]	/	/	/	/
NS(=O)(=O)c1ccc(NC(=O)Nc2ccccc2F)cc1	/	1%[14.2 µM]	/	/	/	/	/	/	/
Cc1ccc(NC(=O)C2=C(c3ccccc3)S(=O)(=O)CCS2(=O)=O)cc1	?	-20%	-7%	?	-5%	6.3*	8.9µM*	6.5µM*	?
CN1CCC2(CC1)N=C(c1ccc(F)cc1)C(=S)N2C(=O)c1ccc(C(C)(C)C)cc1	?	/	6%	-2%	-4%	?	?	?	?
C=CCn1c(SCC#N)nc2cc(Cl)ccc2c1=O	-17%	/	/	/	/	/	/	/	/
N#C/C(=C\c1ccncc1)c1nc2ccccc2[nH]1	0%	38%	-4%	-23%	-3%	/	/	/	/
COc1ccc(C(=O)/C=C/c2ccccc2F)c(OC(=O)c2ccc([N+](=O)[O-])cc2)c1	?	8%	0%	-3%	-2%	?	6.3µM*	?	-23%
COc1ccc(C2/C=C\CN(Cc3ccccc3)C(C)C(=O)N2Cc2ccc(F)cc2)cc1 (configuration not stated)	-10%	/	6%	/	0%	/	/	/	/
C=C1C=CS(=O)(=O)N(C(C)C(=O)OC)C1 (configuration not stated)	-9%	/	-1%	/	-1%	/	/	/	/
O=S(=O)(O)C(c1ccccc1)[C@@H](O)c1ccccc1 (some centres not stated)	/	-1%[14.2 µM]	/	/	/	/	/	/	/
